# According to PubChem BioAssay AID1159580 (chemical genetic matrix, 2015):
# Where “and” joins values, the source holds several entries; their conditions need not be identical. Equal entries are not always repeated. The campaign covered roughly 5,500 compounds. About 2,000 (36%) were called active. About 18% were inconclusive and are not listed. The list shows a part of the results. A number with no mark means an inactive call. Rule as the data show it: active = normalized growth mostly below about 0.91 (no sharp cut-off); inconclusive = no clear call, values can overlap the other calls; inactive = mostly above about 0.92.
# Test: chemical genetic growth profiling, strain panel (AID 1159580);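 also: tested at 20 µM; growth read once vehicle control cultures reached saturation at 30 °C; 1 = growth at the plate median or of vehicle wells; lower values mean less growth of the strain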
# Settings: S. cerevisiae deletion strains, growth OD
smiles,measurement,setting,value
O=C1c2c(O)cccc2Cc2cccc(O)c21,normalized growth,"locus YAL013W, strain DEP1, hits give low values",1.04
same,normalized growth,"locus YAL021C, strain ccr4, hits give low values",0.958
same,normalized growth,"locus YAL026C, strain drs2, hits give low values",0.988
same,normalized growth,"locus YAL030W, strain snc1, hits give low values",0.986
same,normalized growth,"locus YBL061C, strain skt5, hits give low values",1
same,normalized growth,"locus YBR009C, strain hhf1, hits give low values",0.997
same,normalized growth,"locus YBR021W, strain FUR4, hits give low values",1
same,normalized growth,"locus YBR023C, strain chs3, hits give low values",0.988
same,normalized growth,"locus YBR171W, strain sec66, hits give low values",0.975
same,normalized growth,"locus YBR229C, strain ROT2, hits give low values",0.998
same,normalized growth,"locus YBR231C, strain swc5, hits give low values",0.981
same,normalized growth,"locus YBR279W, strain paf1, hits give low values",0.966
same,normalized growth,"locus YCL011C, strain gbp2, hits give low values",0.973
same,normalized growth,"locus YCL016C, strain dcc1, hits give low values",1.03
same,normalized growth,"locus YCL029C, strain bik1, hits give low values",0.992
same,normalized growth,"locus YCL061C, strain MRC1, hits give low values",0.978
same,normalized growth,"locus YCL069W, strain vba3, hits give low values",1.01
same,normalized growth,"locus YCR088W, strain abp1, hits give low values",1.01
same,normalized growth,"locus YDL005C, strain med2, hits give low values",0.978
same,normalized growth,"locus YDL035C, strain GPR1, hits give low values",1.02
same,normalized growth,"locus YDL040C, strain nat1, hits give low values",0.999
same,normalized growth,"locus YDL074C, strain BRE1, hits give low values",1.04
same,normalized growth,"locus YDL101C, strain DUN1, hits give low values",1.01
same,normalized growth,"locus YDL134C, strain PPH21, hits give low values",1.02
same,normalized growth,"locus YDL185W, strain tfp1, hits give low values",0.999
same,normalized growth,"locus YDL192W, strain arf1, hits give low values",0.994
same,normalized growth,"locus YDR001C, strain nth1, hits give low values",0.988
same,normalized growth,"locus YDR069C, strain doa4, hits give low values",0.946
same,normalized growth,"locus YDR101C, strain arx1, hits give low values",0.99
same,normalized growth,"locus YDR137W, strain rgp1, hits give low values",0.848
same,normalized growth,"locus YDR159W, strain sac3, hits give low values",0.982
same,normalized growth,"locus YDR162C, strain NBP2, hits give low values",1.03
same,normalized growth,"locus YDR195W, strain ref2",1.11
same,normalized growth,"locus YDR297W, strain sur2, hits give low values",1.01
same,normalized growth,"locus YDR318W, strain mcm21, hits give low values",0.994
same,normalized growth,"locus YDR334W, strain swr1, hits give low values",0.936
same,normalized growth,"locus YDR335W, strain msn5, hits give low values",0.999
same,normalized growth,"locus YDR388W, hits give low values",0.992
same,normalized growth,"locus YDR392W, strain spt3, hits give low values",0.986
same,normalized growth,"locus YDR502C, strain sam2, hits give low values",1.01
same,normalized growth,"locus YEL003W, strain gim4, hits give low values",1.03
same,normalized growth,"locus YEL037C, strain rad23, hits give low values",1
same,normalized growth,"locus YEL061C, strain CIN8 (second series), hits give low values",0.986
same,normalized growth,"locus YEL061C, strain CIN8, hits give low values",1
same,normalized growth,"locus YER015W, strain faa2, hits give low values",1.01
same,normalized growth,"locus YER016W, strain bim1, hits give low values",1.01
same,normalized growth,"locus YER110C, hits give low values",0.997
same,normalized growth,"locus YER111C, strain swi4, hits give low values",1.01
same,normalized growth,"locus YER155C, strain BEM2 (second series), hits give low values",0.957
same,normalized growth,"locus YER155C, strain BEM2, hits give low values",0.997
same,normalized growth,"locus YER167W, strain BCK2, hits give low values",1
same,normalized growth,"locus YFR010W, strain ubp6, hits give low values",0.957
same,normalized growth,"locus YGL078C, strain dbp3, hits give low values",0.992
same,normalized growth,"locus YGL086W, strain mad1, hits give low values",1
same,normalized growth,"locus YGL167C, strain pmr1, hits give low values",0.962
same,normalized growth,"locus YGL173C, strain kem1, hits give low values",0.996
same,normalized growth,"locus YGL227W, strain vid30, hits give low values",0.976
same,normalized growth,"locus YGL240W, strain doc1, hits give low values",0.985
same,normalized growth,"locus YGL248W, strain PDE1, hits give low values",1.02
same,normalized growth,"locus YGL253W, strain hxk2, hits give low values",0.963
same,normalized growth,"locus YGR078C, strain PAC10, hits give low values",1.03
same,normalized growth,"locus YGR135W, strain pre9, hits give low values",0.999
same,normalized growth,"locus YGR252W, strain gcn5, hits give low values",1.02
same,normalized growth,"locus YHR013C, strain ard1, hits give low values",1
same,normalized growth,"locus YHR027C, strain rpn1, hits give low values",0.976
same,normalized growth,"locus YHR030C, strain SLT2, hits give low values",1.01 and 1.06
same,normalized growth,"locus YHR079C, strain IRE1 (second series), hits give low values",0.994
same,normalized growth,"locus YHR079C, strain IRE1, hits give low values",1.08
same,normalized growth,"locus YHR094C, strain hxt1, hits give low values",0.993
same,normalized growth,"locus YHR129C, strain ARP1, hits give low values",1.01
same,normalized growth,"locus YHR142W, strain chs7, hits give low values",1.02
same,normalized growth,"locus YHR200W, strain rpn10, hits give low values",1
same,normalized growth,"locus YIL066C, strain RNR3, hits give low values",1.02
same,normalized growth,"locus YIL073C, strain SPO22, hits give low values",1.03
same,normalized growth,"locus YIL125W, strain kgd1, hits give low values",1
same,normalized growth,"locus YIR030C, strain dcg1, hits give low values",0.992
same,normalized growth,"locus YJL092W, strain hpr5, hits give low values",1.01
same,normalized growth,"locus YJL095W, strain BCK1 (second series), hits give low values",0.967
same,normalized growth,"locus YJL095W, strain BCK1, hits give low values",1.05 and 1.06
same,normalized growth,"locus YJL115W, strain asf1, hits give low values",0.982
same,normalized growth,"locus YJL129C, strain trk1, hits give low values",1.05
same,normalized growth,"locus YJL134W, strain LCB3, hits give low values",1.01
same,normalized growth,"locus YJL154C, strain vps35, hits give low values",0.988
same,normalized growth,"locus YJL164C, strain tpk1, hits give low values",1.02
same,normalized growth,"locus YJL166W, strain qcr8, hits give low values",0.984
same,normalized growth,"locus YJL168C, strain set2, hits give low values",0.99
same,normalized growth,"locus YJL187C, strain SWE1 (second series), hits give low values",1.02
same,normalized growth,"locus YJL187C, strain SWE1, hits give low values",1
same,normalized growth,"locus YJR043C, strain POL32, hits give low values",1.06
same,normalized growth,"locus YJR066W, strain TOR1, hits give low values",0.994
same,normalized growth,"locus YJR075W, strain HOC1, hits give low values",1.03
same,normalized growth,"locus YKL009W, strain mrt4, hits give low values",1.01
same,normalized growth,"locus YKL068W, hits give low values",0.99
same,normalized growth,"locus YKL085W, strain MDH1 (second series), hits give low values",0.994
same,normalized growth,"locus YKL085W, strain MDH1, hits give low values",0.994
same,normalized growth,"locus YKL160W, strain elf1, hits give low values",1
same,normalized growth,"locus YKR001C, strain vps1, hits give low values",1.01
same,normalized growth,"locus YKR026C, strain gcn3, hits give low values",0.991
same,normalized growth,"locus YKR091W, strain srl3, hits give low values",0.985
same,normalized growth,"locus YLL001W, strain dnm1, hits give low values",1
same,normalized growth,"locus YLL026W, hits give low values",1
same,normalized growth,"locus YLL041C, strain sdh2, hits give low values",0.997
same,normalized growth,"locus YLR027C, strain aat2, hits give low values",1.03
same,normalized growth,"locus YLR039C, strain RIC1, hits give low values",1.24
same,normalized growth,"locus YLR058C, strain SHM2, hits give low values",1.01
same,normalized growth,"locus YLR102C, strain apc9, hits give low values",0.995
same,normalized growth,"locus YLR113W, strain HOG1, hits give low values",1.13
same,normalized growth,"locus YLR221C, strain rsa3, hits give low values",0.985
same,normalized growth,"locus YLR258W, strain gsy2, hits give low values",0.976
same,normalized growth,"locus YLR262C, strain YPT6 (second series), hits give low values",0.862
same,normalized growth,"locus YLR262C, strain YPT6, hits give low values",1.28
same,normalized growth,"locus YLR268W, strain sec22, hits give low values",1.02
same,normalized growth,"locus YLR320W, strain mms22, hits give low values",0.996
same,normalized growth,"locus YLR330W, strain CHS5, hits give low values",1
same,normalized growth,"locus YLR342W, strain FKS1 (second series), hits give low values",1.01
same,normalized growth,"locus YLR342W, strain FKS1, hits give low values",0.996
same,normalized growth,"locus YLR357W, strain rsc2, hits give low values",0.921
same,normalized growth,"locus YLR370C, strain arc18, hits give low values",0.985
same,normalized growth,"locus YLR371W, strain rom2, hits give low values",1
same,normalized growth,"locus YLR384C, strain iki3, hits give low values",0.974
same,normalized growth,"locus YLR418C, strain cdc73, hits give low values",1.11
same,normalized growth,"locus YML016C, strain PPZ1, hits give low values",1
same,normalized growth,"locus YML032C, strain rad52, hits give low values",0.996
same,normalized growth,"locus YML120C, strain ndi1, hits give low values",1.02
same,normalized growth,"locus YML124C, strain tub3, hits give low values",0.988
same,normalized growth,"locus YMR058W, strain fet3, hits give low values",0.999
same,normalized growth,"locus YMR078C, strain ctf18, hits give low values",0.999
same,normalized growth,"locus YMR125W, strain sto1, hits give low values",0.988
same,normalized growth,"locus YMR129W, hits give low values",0.995
same,normalized growth,"locus YMR205C, strain PFK2, hits give low values",1.03
same,normalized growth,"locus YMR223W, strain ubp8, hits give low values",1
same,normalized growth,"locus YMR231W, strain pep5, hits give low values",0.976
same,normalized growth,"locus YMR263W, strain SAP30, hits give low values",1.02
same,normalized growth,"locus YMR307W, strain GAS1, hits give low values",0.997
same,normalized growth,"locus YNL067W, strain RPL9B, hits give low values",1.04
same,normalized growth,"locus YNL071W, strain lat1, hits give low values",1.02
same,normalized growth,"locus YNL183C, strain NPR1, hits give low values",1
same,normalized growth,"locus YNL209W, strain ssb2, hits give low values",1
same,normalized growth,"locus YNL233W, strain BNI4, hits give low values",1.05
same,normalized growth,"locus YNL248C, strain rpa49, hits give low values",0.906
same,normalized growth,"locus YNL250W, strain rad50, hits give low values",0.99
same,normalized growth,"locus YNL271C, strain bni1, hits give low values",0.989
same,normalized growth,"locus YNL298W, strain CLA4, hits give low values",0.985
same,normalized growth,"locus YNL307C, strain MCK1, hits give low values",1.01
same,normalized growth,"locus YNL322C, strain KRE1 (second series), hits give low values",0.988
same,normalized growth,"locus YNL322C, strain KRE1, hits give low values",1
same,normalized growth,"locus YNR049C, strain mso1, hits give low values",1.01
same,normalized growth,"locus YNR052C, strain pop2, hits give low values",0.993
same,normalized growth,"locus YOL012C, strain htz1",0.791
same,normalized growth,"locus YOL147C, strain pex11, hits give low values",0.997
same,normalized growth,"locus YOR001W, strain rrp6, hits give low values",0.979
same,normalized growth,"locus YOR061W, strain CKA2, hits give low values",1.01
same,normalized growth,"locus YOR069W, strain VPS5, hits give low values",1.01
same,normalized growth,"locus YOR070C, strain gyp1, hits give low values",1.03
same,normalized growth,"locus YOR080W, strain dia2, hits give low values",1
same,normalized growth,"locus YOR083W, strain WHI5, hits give low values",0.954
same,normalized growth,"locus YOR106W, strain vam3, hits give low values",0.898
same,normalized growth,"locus YOR136W, strain idh2, hits give low values",0.993
same,normalized growth,"locus YOR144C, strain elg1, hits give low values",0.996
same,normalized growth,"locus YOR184W, strain ser1, hits give low values",1.02
same,normalized growth,"locus YOR231W, strain MKK1, hits give low values",1.07
same,normalized growth,"locus YOR265W, strain rbl2, hits give low values",0.996
same,normalized growth,"locus YOR270C, strain vph1, hits give low values",0.755 (active)
same,normalized growth,"locus YOR290C, strain snf2, hits give low values",1.02
same,normalized growth,"locus YOR316C, strain cot1, hits give low values",0.997
same,normalized growth,"locus YPL051W, strain arl3, hits give low values",0.914 (active)
same,normalized growth,"locus YPL078C, strain atp4, hits give low values",1.01
same,normalized growth,"locus YPL106C, strain sse1, hits give low values",0.919
same,normalized growth,"locus YPL240C, strain hsp82, hits give low values",0.991
same,normalized growth,"locus YPL256C, strain CLN2, hits give low values",1.17
same,normalized growth,"locus YPR119W, strain clb2, hits give low values",0.988
same,normalized growth,"locus YPR141C, strain kar3, hits give low values",0.993
same,normalized growth,"locus YPR163C, strain tif3, hits give low values",0.997
same,normalized growth,"locus YPR167C, strain met16, hits give low values",1
same,normalized growth,"strain wtn01, hits give low values",0.999
